Compound activity from PubChem BioAssay.
The entries come from a sample that favours hits as a whole.
CHX counter = counter-screen hit for Shiga toxin inhibitors, cycloheximide. cell reporter, cycloheximide protein synthesis inhibition counterscreen. max response, %. 12% of 300,000 active. AID 2314; in the data active = max response mostly above about 13%, no sharp cut-off; inactive = mostly below about 14%; note: read at 38.3 µM for the half of the compounds with a filed dose
Shiga inhibitor = inhibitors of Shiga toxin in Vero cells | Vero cells, Shiga toxin protein synthesis inhibition reporter | inhibition, % at 38.7 µM | 9.2% of 290,000 active; in the data active = inhibition mostly above about 28%, no sharp cut-off; inactive = mostly below about 43%
FBPA Giardia inh = blocks Giardia fructose-bisphosphate aldolase activity | A8B2U2 | purified Giardia FBPA | AID 2451 | 0.71% of 290,000 active | Potency, µM (highest dose often 59.6 µM), usual class: inhibitors; note: nearly all actives have a fitted effect of over 55% in size
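Giardia FBPA (40 nM reagent) was preincubated 10 min at RT with compound (up to 57.5 uM final), then substrate plus GAPDH/TPI/NAD/arsenate coupling system with diaphorase/resazurin was added; resorufin fluorescence (525/598 nm) was read after 20 min.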
LmPK inh = LmPK (Leishmania mexicana) enzyme inhibition; purified LmPK, Kinase-Glo ATP luminescence, 1 h; Potency, µM (series often up to 57.5 µM), most hits filed as inhibitors; 0.37% of 290,000 active
Target sequence (Q27686 whole entry, looked up): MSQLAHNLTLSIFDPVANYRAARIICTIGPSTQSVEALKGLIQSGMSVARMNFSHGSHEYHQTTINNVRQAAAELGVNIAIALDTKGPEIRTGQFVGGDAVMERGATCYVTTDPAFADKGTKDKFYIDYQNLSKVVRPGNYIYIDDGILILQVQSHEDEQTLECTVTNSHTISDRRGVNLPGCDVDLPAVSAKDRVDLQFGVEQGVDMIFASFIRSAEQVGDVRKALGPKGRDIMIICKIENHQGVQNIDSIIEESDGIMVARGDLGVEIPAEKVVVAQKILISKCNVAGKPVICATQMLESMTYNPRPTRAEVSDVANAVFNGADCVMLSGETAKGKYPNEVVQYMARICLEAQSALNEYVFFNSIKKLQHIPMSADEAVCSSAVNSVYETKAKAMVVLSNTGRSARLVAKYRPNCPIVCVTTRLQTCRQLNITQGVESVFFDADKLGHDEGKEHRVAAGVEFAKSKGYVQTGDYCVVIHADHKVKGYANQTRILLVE
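0.1 nM LmPK, 0.5 mM PEP, 0.1 mM ADP; 50 mM imidazole pH 7.2, 7 mM MgCl2, 50 mM KCl; 1 h RT. Kinase-Glo luminescence readout, normalized to no-enzyme (full inhibition) and uninhibited wells.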
TbPYK inhibitor = inhibitors of Trypanosoma brucei pyruvate kinase; AID 624173; TbPYK enzyme, Kinase-Glo Plus ATP luminescence, 45 min; Q57TT1; 0.12% of 410,000 active; Potency, µM (highest dose often 76.8 µM), most hits filed as inhibitors; note: nearly all actives have a fitted effect of over 50% in size
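Readout: single end-point luminescence (Kinase-Glo Plus, 10 min). Reaction conditions were TbPYK/substrate plus 130 uM ADP, 45 min at RT, pH 7.2 TEA buffer. No-enzyme wells served as controls, and data were normalized before concentration-response fitting.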
Sm TGR inh = inhibitors of Schistosoma mansoni thioredoxin glutathione reductase | Q962Y6 | purified TGR, DTNB reduction, TNB absorbance 405 nm | Potency, µM (top dose mostly 114 µM), usual class: inhibitors | 3% of 360,000 active | AID 485364; note: nearly all actives have a fitted effect of over 60% in size
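Kinetic colorimetric format: TGR-catalysed, NADPH-driven DTNB reduction monitored via TNB absorbance. Enzyme dispensed at 20 nM; compound exposure 15 min at room temperature before reaction start.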
Numbers stand for hits; n = inactive; u = inconclusive; x = no result shown; + = active, no number; [ ] = another dose, or the depositor's remark. Unless noted, calls come from the whole dose curve; as a rule, active = well fitted curve in the direction sought with a large enough effect; inconclusive = small, poorly fitted or top-dose-only effect, or another doubt; inactive = no such curve, though single readings can be large; an effect the other way counts as inactive or inconclusive.

SMILES | CHX counter | Shiga inhibitor | FBPA Giardia inh | LmPK inh | TbPYK inhibitor | Sm TGR inh
Cc1ccccc1Cc1c(C)nc2nc(SCC(=O)NCc3ccco3)nn2c1C | n | n | n | n | n | 25µM
Cc1ccccc1C(=O)Nc1ccccc1-c1nnn(CC(=O)Nc2ccc3c(c2)OCCO3)n1 | 38 | n | n | n | n | n
CCC(=O)c1ccc2c(c1)OCCO2 | 13 | n | n | n | n | n
COc1cc(C(=O)Nc2ccc(-c3nc4ccccc4o3)c(O)c2)cc(OC)c1OC | x | x | x | x | n | n
COc1ccc(OC)c(S(=O)(=O)N/N=C\c2ccc3c(c2)OCO3)c1 | 44 | 73 | n | n | n | n
CC1CN(C(=O)N2CCC(C(=O)NCCCc3ccccc3)CC2)c2cc(Cl)ccc2O1 (stereo not drawn) | x | x | x | x | n | n
O=C(NCc1cccs1)C1CC(c2ccccc2O)=NO1 (stereo not drawn) | 26.5 | 51.2 | n | n | n | n
COc1ccc2c(C(=O)CN3CCSCC3)c[nH]c2c1 | 32 | 40 | n | n | n | n
CN(/N=C/c1ccc(Br)o1)C1=NS(=O)(=O)c2ccccc21 | n | n | n | n | n | 44.7µM
COc1cc(C(=O)COC(=O)c2ccco2)cc(OC)c1OC | x | x | x | x | n | x
Cc1cc(-c2nnc3n2N=C(c2ccc(F)cc2)CS3)n[nH]1 | n | n | n | n | n | n
CC(=O)Nc1nc(-c2ccc(Cl)cc2)ns1 | 64 | + | n | n | n | n
COC(=O)NCC(c1cccnc1)N1CCOCC1 (stereo not drawn) | n | n | n | n | n | n
O=C(CCC(=O)N1CC2CCCN2c2ccccc21)NCc1ccc(F)cc1 (stereo not drawn) | x | x | x | x | n | n
CN(C)c1ccc(CNS(=O)(=O)c2ccc3[nH]c4c(c3c2)CCCCC4)cc1 | x | x | x | x | n | n
COc1ccc(C(=S)N2CCOCC2)cc1OC(=O)c1ccccc1Cl | n | n | n | n | n | n
COc1ccc(-c2nc3c(Br)c(N)c(Br)cc3o2)cc1 | n | n | u | 22µM | n | n
O=C(Cn1cnc2ccccc2c1=O)c1ccc(Br)cc1 | 28 | 45 | n | n | n | n
Cc1cc(-c2nnc(SCc3cccnc3)o2)no1 | n | n | n | n | n | n
COc1ccc(CNC(=O)COC(=O)c2cc(C)nc3ccccc23)cc1 | x | x | x | x | n | x
CN(C)CCN(C(=O)c1ccc(N2C(=O)CCC2=O)cc1)c1nc2cc3c(cc2s1)OCCO3 | 38 | 60 | n | n | x | 35µM
Cc1ccc(SCCC(=O)NCC2CCCO2)cc1 (stereo not drawn) | 13 | n | n | n | n | n
CCOc1cc(NC(=O)c2ccco2)c(OCC)cc1NC(=O)c1ccco1 | n | n | x | n | n | n
CC1CN=C(NCc2ccccc2)S1 (stereo not drawn) | 16.3 | n | n | n | n | n
CC1=CC(=O)C(Sc2ccc(C)cc2)=CC1=O | x | x | x | x | 7.1µM | x
SMILES | CHX counter | Shiga inhibitor | FBPA Giardia inh | LmPK inh | TbPYK inhibitor | Sm TGR inh
COc1cc(-c2nc(-c3ccc(-c4ccccc4)nc3OC)no2)cc(OC)c1OC | n | n | n | n | x | n
C=CCN1C(=O)N/C(=C/c2ccc(N3CCOCC3)o2)C1=O | n | n | u | n | x | 7.1µM
Cc1nc(S(=O)(=O)Nc2ccc3c(c2)OCCO3)cn1C | n | n | n | n | n | n
CC(=O)c1cc(-c2ccccc2)n(CCC(=O)Nc2ccc(C(C)C)cc2)c1C | x | x | x | x | n[15.4 µM] | n
Cc1ccc(NC(=O)c2ccccc2O)cc1 | 34 | + | n | n | n | n
COc1ccc(OC)c(-n2c(-c3ccc(C)cc3)n[nH]c2=S)c1 | n | n | n | 2.5µM | u | n
CCCC(=O)Nc1ccc2c(c1)nc(CCNC(=O)c1ccccc1)n2C | n | n | n | n | n | n
O=C(NCc1ccccn1)c1cccs1 | n | n | n | n | n | n
O=C(NCCNC(=O)c1cc(Cl)ccc1Cl)c1ccccn1 | n | n | n | n | n | n
COC(=O)c1ccc(-c2nc3ccccc3[nH]2)cc1 | 63 | + | n | u | n | n
CN1CCc2c(sc3c2c(=O)n(-c2ccccc2)c2nnc(SCc4ccccc4)n32)C1 | n | n | n | n | 32µM | u
O=C(CCS(=O)(=O)Cc1ccccc1)NCCc1ccccc1 | n | n | n | n | n | n
COC(=O)C(C)CCCC(C)CCCC(C)CCCC(C)C (stereo not drawn) | n | n | n | x | x | x
CN1C(=O)/C(=C/c2ccccc2OCc2ccccc2)NC1=S | n | n | n | n | n | n
Cc1nc(-n2nc(C)c(Cc3ccccc3Cl)c2C)sc1C(=O)N1CCCCC1C (stereo not drawn) | x | x | x | x | n | n
COCCn1c(N2CCN(c3ccccc3)CC2)nc2c1c(=O)n(C)c(=O)n2C | n | n | n | n | n | n
Cc1ccc(NC(=O)NCc2c(-n3cccc3)sc3c2CCCC3)c(Cl)c1 | x | x | x | x | n | n
Cn1c(O)c(N=NC(N)=S)c2ccccc21 | x | x | x | x | n | x
COCCn1c(=O)c(-c2ccccc2)nc2cnc(N3CCN(C)CC3)nc21 | x | x | n | x | x | x
O=C(NC1CCCCC1)c1cc(-c2ccccc2Cl)on1 | 45 | 137 | n | n | n | n
O=C(Nc1ccc(N2CCOCC2)cc1)c1cccc(-n2cnnc2)c1 | n | n | x | n | n | n
O=C(CSc1n[nH]c(=O)n1C1CC1)c1ccc2c(c1)OCCO2 | 37.3 | 57.1 | n | n | n | n
Cc1ccc2c(c1)/C(=N/OS(=O)(=O)c1ccccc1)CCS2 | x | x | x | x | n | x
O=C(c1ccccc1Oc1ccc([N+](=O)[O-])cc1)N1CCOCC1 | n | n | x | n | n | n
NS(=O)(=O)c1ccc(CNC(=O)/C=C/c2ccco2)cc1 | n | n | n | n | u | 1.6µM
SMILES | CHX counter | Shiga inhibitor | FBPA Giardia inh | LmPK inh | TbPYK inhibitor | Sm TGR inh
COCc1ccc([C@@H]2C[C@H]3CN(Cc4ccccc4C)C(=O)[C@]34CCCN24)o1 | 20.6 | 32.0 | n | n | n | n
COc1nccnc1NS(=O)(=O)c1ccc(NCc2cc(Br)ccc2O)cc1 | 37 | 57 | n | n | n | n
Cc1ccc(-n2c(C)cc(C(=O)CN3CCCCC3)c2C)cc1 | 40.1 | 87.4 | n | n | n | n
O=C(NC1CCCCCCC1)c1ccc(F)cc1 | 46 | 71 | n | n | n | n
C(=C\c1ccccc1)/CSc1nnc(-c2ccccn2)n1Cc1ccco1 | n | n | n | n | n | 35µM
O=C(COC(=O)c1ccccc1O)NNC(=O)c1ccc(Br)cc1 | x | x | x | x | n | n
